The list is not random: actives were taken first. Their share in the collection is about 19%.
IL1B secr inh – qHTS for Inhibitors of Inflammasome Signaling: IL-1-beta AlphaLISA Primary Screen. THP-1 LPS/ATP IL-1B secretion, AlphaLISA, 16 h; hits give low values. hit rate 4.7% among 360,000. AID 743279, 2014. activity change, % at 57.5 µM; in the data active = activity change below about -50%; inconclusive = mostly about -30% to -49%
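THP-1 cells pretreated 1 hr with compounds (up to 57.5 uM final), then stimulated with LPS (250 ng/mL final) plus ATP (1.25 mM final); secreted IL-1B measured by AlphaLISA after 16 hr, decreased signal indicating inhibition.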
TDP1 inh – qHTS Assay for Inhibitors of Tyrosyl-DNA Phosphodiesterase (TDP1). Potency, µM (highest dose often 130 µM), usual class: inhibitors. recombinant TDP1, AlphaScreen DNA substrate cleavage. Tyrosyl-DNA phosphodiesterase 1 (Homo sapiens), Q9NUW8. hit rate 0.28% among 350,000; note: nearly all actives have a fitted effect of over 40% in size
Target sequence (Q9NUW8 whole entry, looked up): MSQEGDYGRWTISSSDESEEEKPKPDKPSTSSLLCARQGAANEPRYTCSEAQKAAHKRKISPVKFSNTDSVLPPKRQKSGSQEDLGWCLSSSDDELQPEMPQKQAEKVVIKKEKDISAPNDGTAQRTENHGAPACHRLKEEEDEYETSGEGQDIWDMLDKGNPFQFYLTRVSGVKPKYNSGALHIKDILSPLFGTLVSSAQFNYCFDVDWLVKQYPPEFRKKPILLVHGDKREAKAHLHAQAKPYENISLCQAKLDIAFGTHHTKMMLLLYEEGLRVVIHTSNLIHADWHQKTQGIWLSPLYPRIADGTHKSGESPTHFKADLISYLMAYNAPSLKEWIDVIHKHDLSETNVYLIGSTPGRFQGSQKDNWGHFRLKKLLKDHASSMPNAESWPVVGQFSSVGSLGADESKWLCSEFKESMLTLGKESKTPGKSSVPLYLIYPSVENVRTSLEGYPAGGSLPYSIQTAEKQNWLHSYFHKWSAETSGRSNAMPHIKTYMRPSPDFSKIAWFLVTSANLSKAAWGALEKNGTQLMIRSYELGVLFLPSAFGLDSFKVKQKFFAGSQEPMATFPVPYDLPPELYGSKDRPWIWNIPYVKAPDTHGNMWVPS
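Compounds were preincubated with Tdp1 (1 nM final) for 15 min at room temperature before substrate (15 nM final) started a 5 min reaction; beads (10 ug/ml final) were then added for 10 min before AlphaScreen detection.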
Giardia kill – Small Molecules that selectively kill Giardia lamblia: qHTS; Giardia lamblia trophozoite viability; activity change, % at 7.66 µM, hits read low; hit rate 0.15% among 340,000; in the data active = activity change below about -80%; inconclusive = between about -30% and that limit;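 note: parasites exposed to compound for two days anaerobically before the ATP read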
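Compounds were tested on trophozoites seeded at 100 cells/well and held 48 hrs at 37 deg C anaerobically. An ATP-based luminescent kit measured the remaining live cells.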
TDP1 cell noCPT – qHTS for Inhibitors of human tyrosyl-DNA phosphodiesterase 1 (TDP1): qHTS in cells in absence of CPT; DT40 Tdp1-/- hTDP1 cells, no CPT, ATP luminescence, 48 h; Potency, µM (series often up to 46.2 µM), usual class: inhibitors; hit rate 15% among 420,000; AID 686978, 2013; note: nearly all actives have a fitted effect of over 55% in size
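DT40 Tdp1-/-;hTDP1 cells, no CPT (DMSO vehicle only), 400 cells/well; compounds pin-transferred; ≥48 hr, 37 °C; CellTiter-Glo 30 min RT dark, luminescence read.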
DT40 TDP1 CPT – qHTS for Inhibitors of human tyrosyl-DNA phosphodiesterase 1 (TDP1): qHTS in cells in presence of CPT. chicken DT40 Tdp1-/-;hTDP1 cells + 20 nM CPT, ATP luminescence, 48 h. hit rate 12% among 420,000. Potency, µM (top dose mostly 46.2 µM), hits mostly inhibitors. AID 686979, 2013; note: nearly all actives have a fitted effect of over 55% in size
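Chicken DT40 Tdp1-/- cells stably complemented with human TDP1 were seeded at 400 cells/well in medium containing 20 nM camptothecin, exposed to pin-transferred compounds, and grown at 37 °C for at least 48 hr. Viability was read as ATP luminescence.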
ELG1 DNA repair – qHTS screen for small molecules that inhibit ELG1-dependent DNA repair in human embryonic kidney (HEK293T) cells expressing luciferase-tagged ELG1; HEK293T ELG1-luciferase reporter, luminescence, 16 h; DNA damage induced by 5-fluorouridine; hit rate 2.3% among 330,000; Potency, µM (highest dose often 46.1 µM), actives largely listed as inhibitors; note: nearly all actives have a fitted effect of over 55% in size
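Step one: seed 2,000 cells per well. Step two: pin-transfer compound or DMSO alongside 5-fluorouridine. Step three: incubate 16 hr, 37 °C, 5% CO2. Step four: add ONE-Glo, wait 30 min, read luminescence.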
Large screens that a line does not name were inactive. Unless noted, calls come from the whole dose curve; as a rule, active = well fitted curve in the direction sought with a large enough effect; inconclusive = small, poorly fitted or top-dose-only effect, or another doubt; inactive = no such curve, though single readings can be large; an effect the other way counts as inactive or inconclusive.

COc1ccc2[nH]cc(S(=O)(=O)c3ccc(C)cc3)c2c1	TDP1 cell noCPT inconclusive
Cc1ccc(C)c(S(=O)(=O)N2CCN(C(=O)CCNC(=O)c3ccc(Br)cc3)CC2)c1	TDP1 cell noCPT 21µM, DT40 TDP1 CPT 23µM, ELG1 DNA repair inconclusive
O=C(Nc1ccccc1Cl)c1cc(S(=O)(=O)N2CCC3(CC2)OCCO3)ccc1F	TDP1 cell noCPT inconclusive, DT40 TDP1 CPT inconclusive (no result: Giardia kill, ELG1 DNA repair)
c1ccc(-c2nc3ccccn3c2-c2ccccc2)cc1	TDP1 cell noCPT 11.6µM, DT40 TDP1 CPT inconclusive (no result: TDP1 inh, ELG1 DNA repair)
COc1cc2c(cc1OC)C(c1cc3cccc(C)c3[nH]c1=O)N(C(=O)c1ccco1)CC2 (centres undefined)	none (no result: IL1B secr inh, Giardia kill, TDP1 cell noCPT, DT40 TDP1 CPT)
COc1ccccc1NC(=O)c1cc2ccc3cccnc3c2[nH]1	TDP1 cell noCPT 25.9µM, DT40 TDP1 CPT 3.66µM (no result: IL1B secr inh, Giardia kill, ELG1 DNA repair)
O=C(Nc1c(-c2ccccc2)[nH][nH]c1=O)c1ccc(Br)cc1	none (no result: TDP1 inh, Giardia kill, ELG1 DNA repair)
COc1ccc(-c2cc(C(F)F)n3ncc(C(=O)N4CCCc5ccccc54)c3n2)cc1	TDP1 cell noCPT inconclusive
Cc1sc2ncn(/N=C/c3cn(-c4ccccc4)nc3-c3ccccc3)c(=O)c2c1C	none (no result: IL1B secr inh, TDP1 cell noCPT, DT40 TDP1 CPT, ELG1 DNA repair)
CCOC(=O)[C@@H]1[C@H]2COc3ccccc3[C@@H]2N2C(=O)N(c3cccc(Cl)c3)C(=O)[C@@]12C	TDP1 cell noCPT 16.4µM, DT40 TDP1 CPT inconclusive (no result: TDP1 inh)
COc1ccccc1-n1ccnc(SCC(=O)NCCc2ccccc2)c1=O	none (no result: TDP1 inh)
Cc1ccc(-c2cc(C(F)(F)F)n3nc(C(=O)N4CCN5CCCC5C4)cc3n2)cc1 (centres undefined)	IL1B secr inh -62, TDP1 cell noCPT inconclusive, DT40 TDP1 CPT inconclusive
CC(C)(C)NC(=O)[C@H]1CN(Cc2cccnc2)CCN1C[C@@H](O)C[C@@H](Cc1ccccc1)C(=O)N[C@H]1c2ccccc2C[C@H]1O	none (no result: IL1B secr inh, Giardia kill, TDP1 cell noCPT, DT40 TDP1 CPT, ELG1 DNA repair)
CN(C)c1ccc(C(=S)N2CCN(c3ccc([N+](=O)[O-])cc3)CC2)cc1	TDP1 cell noCPT 20.6µM, DT40 TDP1 CPT 14.6µM
O=S(=O)(c1ccccc1)c1nnn2c1nc(NC1CCN(Cc3ccccc3)CC1)c1cc(Cl)ccc12	IL1B secr inh inconclusive, TDP1 cell noCPT 4.11µM, DT40 TDP1 CPT 7.31µM
Cc1cccc(OCC(=O)NCC(=O)N=Nc2c(O)[nH]c3ccc([N+](=O)[O-])cc23)c1	none
COc1ccc(Cl)cc1NC(=O)CSc1nc(N2CCCCC2)nc(N2CCCCC2)n1	TDP1 cell noCPT 16.4µM, DT40 TDP1 CPT inconclusive
CSc1nnnn1-c1ccc(Cl)cc1	ELG1 DNA repair inconclusive
Cc1cccc(OCC(=O)Nc2nc3c(s2)CC(C(C)(C)C)CC3)c1C (centres undefined)	TDP1 cell noCPT 18.4µM, DT40 TDP1 CPT 16.4µM (no result: IL1B secr inh, Giardia kill, ELG1 DNA repair)
Cc1csc2nc(-c3cccc(NC(=O)c4c(F)cccc4F)c3)cn12	TDP1 cell noCPT 23µM, DT40 TDP1 CPT 23µM (no result: IL1B secr inh, Giardia kill, ELG1 DNA repair)
CC(=O)c1cccc(NC(=O)c2cc(-c3ccncc3)nc3ccccc23)c1	TDP1 cell noCPT 18µM, DT40 TDP1 CPT inconclusive, ELG1 DNA repair 21µM
O=c1oc2ccccc2nc1/C=C(\O)c1ccccc1	TDP1 cell noCPT inconclusive, DT40 TDP1 CPT inconclusive (no result: TDP1 inh)
c1ccc(CN2CCN(c3ncccn3)CC2)nc1	none (no result: IL1B secr inh, Giardia kill, TDP1 cell noCPT, DT40 TDP1 CPT)
COc1cc(S(=O)(=O)Nc2ccccc2)ccc1N=Cc1c(C)[nH]n(-c2ccc(C)cc2)c1=O	ELG1 DNA repair inconclusive (no result: IL1B secr inh, Giardia kill, TDP1 cell noCPT, DT40 TDP1 CPT)
COc1ccc2cc3cc(C(=O)Nc4cc(OC)c(OC)c(OC)c4)oc3nc2c1	TDP1 cell noCPT inconclusive, DT40 TDP1 CPT inconclusive, ELG1 DNA repair 16µM
COc1ccccc1N1CCN(C(=O)c2oc3ccccc3c2NC(=O)C(C)Oc2ccccc2)CC1 (centres undefined)	TDP1 cell noCPT 16µM, DT40 TDP1 CPT inconclusive (no result: IL1B secr inh, Giardia kill, ELG1 DNA repair)
CC/C=C\CC[C@H](O)C1=CCCCC1=O	none (no result: IL1B secr inh, Giardia kill, TDP1 cell noCPT, DT40 TDP1 CPT, ELG1 DNA repair)
COc1ccc(CCNC(=O)C(C(=O)c2ccccc2)n2ccccc2=O)cc1OC (centres undefined)	TDP1 cell noCPT 5.8µM
COc1cc2cc(C(=O)N3CCN(Cc4ccc5c(c4)OCO5)CC3)c(=O)oc2cc1OC	none (no result: TDP1 inh)
COc1ccccc1-c1nnc(SCC(=O)NCc2c(C)c(Cl)cc(C(C)C)c2O)o1	TDP1 cell noCPT inconclusive, DT40 TDP1 CPT 29.1µM, ELG1 DNA repair inconclusive
CCc1nc(OCC(=O)c2ccccc2)c(C#N)c2c1COC(C)(C)C2	TDP1 cell noCPT 18µM, DT40 TDP1 CPT inconclusive, ELG1 DNA repair inconclusive
COCCn1c(SCc2ccccc2F)nc2ccccc2c1=O	TDP1 cell noCPT inconclusive, DT40 TDP1 CPT inconclusive
CCOC(=O)[C@@H]1[C@H]2COc3ccccc3[C@H]2N2C(=O)N(c3cccc(Cl)c3)C(=O)[C@@]12C	TDP1 cell noCPT inconclusive, DT40 TDP1 CPT inconclusive, ELG1 DNA repair inconclusive (no result: TDP1 inh)
Cc1ccc(C)c(OCCC(=O)N2CCN(S(=O)(=O)c3cc(C)ccc3C)CC2)c1	TDP1 cell noCPT inconclusive, DT40 TDP1 CPT inconclusive, ELG1 DNA repair inconclusive (no result: TDP1 inh)
COc1cc(C(=O)NCC(=O)N2CCN(S(=O)(=O)c3cc(C)ccc3C)CC2)cc(OC)c1OC	TDP1 cell noCPT 3.7µM, DT40 TDP1 CPT 5.8µM
O=C(O)c1ccccc1Cc1ccccc1	none (no result: IL1B secr inh, Giardia kill, TDP1 cell noCPT, DT40 TDP1 CPT, ELG1 DNA repair)
O=C(NNc1ccc([N+](=O)[O-])cn1)Nc1ccc(N=Nc2ccccc2)cc1	TDP1 cell noCPT inconclusive, DT40 TDP1 CPT inconclusive (no result: TDP1 inh, ELG1 DNA repair)
COc1ccc(NC(=O)c2cccc(S(=O)(=O)N3CCN(C)CC3)c2)c(OC)c1	none
Cc1onc(-c2ccccc2)c1C(=O)Nc1sccc1C#N	IL1B secr inh -65
[O-]/C(=C(\C(=S)Nc1ccc(SC(F)F)cc1)[n+]1ccccc1)c1ccc(Cl)cc1Cl	IL1B secr inh -69, TDP1 cell noCPT 10µM, DT40 TDP1 CPT 10µM, ELG1 DNA repair 15µM
O=C(O)C1CC=CCC1C(=O)NCCc1cccc(Cl)c1 (centres undefined)	none
O=[N+]([O-])c1ccc(NCc2ccc(Cl)cc2)nc1	IL1B secr inh -78, ELG1 DNA repair inconclusive
Cc1cc(C)cc(NC(=O)NCCn2nnc3cc(S(=O)(=O)N(C)C)ccc32)c1	DT40 TDP1 CPT inconclusive (no result: IL1B secr inh, Giardia kill, ELG1 DNA repair)
Cn1c(=O)oc2cc(S(=O)(=O)NCc3ccncc3)ccc21	TDP1 cell noCPT 8.2µM, DT40 TDP1 CPT 8.2µM, ELG1 DNA repair inconclusive

Bioassay records: PubChem, National Center for Advancing Translational Sciences (NCATS)
